Results published in the antibiotic and cytotoxicity screens of Wong et al. (2023).
Hit rate of the full screen: of about 39,000 compounds, about 1,500 (3.8%) were called active. The list comes from a sample in which actives are over-represented; it also holds similar structures and randomly drawn compounds.

system: HSkMC (human skeletal muscle cells); test: cytotoxicity call (relative viability < 0.9); details: 10 µM

How did the cytotoxicity call turn out when `Clc1ccc(-c2cccs2)nn1` was run?
Its cytotoxicity call is “inactive”.

Which cytotoxicity call does the source give for `C[C@@H]1CN([C@H](C)CO)C(=O)c2cc(NS(=O)(=O)c3cccs3)ccc2O[C@@H]1CN(C)Cc1ccc(-c2ccccc2)cc1` here?
The cytotoxicity call was “active”.

For `CCCCC(CC)CN1CN(CC(CC)CCCC)CC(C)(N)C1` (stereo unspecified), which cytotoxicity call is on record?
Its cytotoxicity call is “active”.

How did the cytotoxicity call turn out when `C[C@H]1CN([C@@H](C)CO)C(=O)c2cccc(NC(=O)NC3CCCCC3)c2O[C@H]1CN(C)C(=O)Nc1ccc(C(F)(F)F)cc1` was run?
Its cytotoxicity call is “active”.

`CC(C)NC(=O)Nc1ccc2c(c1)CC(=O)N([C@@H](C)CO)C[C@@H](C)[C@H](CN(C)C(=O)NC1CCCCC1)O2` was tested. Which cytotoxicity call did it give?
The cytotoxicity call was “inactive”.

With `COc1ccc(CCNC(=O)[C@@]2(Sc3ccc(C)cc3)CC(=O)N(C3CCCCC3)[C@@H]2c2ccc(CO)cc2I)cc1` as the molecule, how does the cytotoxicity call read?
The cytotoxicity call was “inactive”.

For `C[C@@H]1CN([C@H](C)CO)C(=O)c2cccc(NC(=O)Nc3ccc(C(F)(F)F)cc3)c2O[C@H]1CN(C)C(=O)Nc1cccc2ccccc12`, which cytotoxicity call is on record?
Its cytotoxicity call is “inactive”.

Which cytotoxicity call does the source give for `CCC(=O)N(C)C[C@@H]1Oc2ncc(C#C[C@H](C)O)cc2C(=O)N([C@H](C)CO)C[C@H]1C` here?
Its cytotoxicity call is “inactive”.

For `C[C@H]1CCCCO[C@@H](CN(C)C(=O)Nc2ccc3c(c2)OCO3)[C@@H](C)CN([C@@H](C)CO)C(=O)c2cc(NS(=O)(=O)c3cccs3)ccc2O1`, which cytotoxicity call is on record?
Its cytotoxicity call is “inactive”.

For `CC(C)NC(=O)N(C)C[C@@H]1Oc2ccc(NC(=O)NC3CCCCC3)cc2C(=O)N([C@H](C)CO)C[C@@H]1C`, which cytotoxicity call is on record?
Its cytotoxicity call is “inactive”.

With `COc1ccc(NC(=O)N(C)C[C@@H]2Oc3ncc(C#C[C@H](C)O)cc3C(=O)N([C@H](C)CO)C[C@@H]2C)cc1` as the molecule, how does the cytotoxicity call read?
Its cytotoxicity call is “inactive”.

`CCOC(=O)[C@@](C)(N)Cc1ccc(O)c(O)c1` was tested. Which cytotoxicity call did it give?
The cytotoxicity call was “active”.

Which cytotoxicity call does the source give for `Cc1noc(C)c1S(=O)(=O)N(C)C[C@H]1Oc2ccc(NC(=O)Nc3ccc4c(c3)OCO4)cc2CC(=O)N([C@H](C)CO)C[C@@H]1C` here?
Its cytotoxicity call is “inactive”.

Which cytotoxicity call does the source give for `COc1ccc(CN(C)C[C@H]2OCCCC[C@H](C)Oc3ccc(NC(=O)Cc4ccccc4)cc3C(=O)N([C@@H](C)CO)C[C@H]2C)cc1` here?
Its cytotoxicity call is “inactive”.

With `C[C@H](CO)N1C[C@H](C)[C@H](CN(C)Cc2ccc(Oc3ccccc3)cc2)Oc2ccc(NS(=O)(=O)c3ccccc3)cc2C1=O` as the molecule, how does the cytotoxicity call read?
Its cytotoxicity call is “inactive”.

How did the cytotoxicity call turn out when `C=CC[C@H](CC(=O)N(CCO)Cc1ccccc1)C(=O)N[C@H](COC(=O)[C@@H](CC=C)Cc1ccc(F)cc1)Cc1c[nH]c2ccccc12` was run?
Its cytotoxicity call is “inactive”.

With `C[C@@H]1CCCCO[C@@H](CN(C)Cc2ccc(Cl)c(Cl)c2)[C@H](C)CN([C@H](C)CO)C(=O)c2cc(NC(=O)Cc3ccccc3)ccc2O1` as the molecule, how does the cytotoxicity call read?
Its cytotoxicity call is “active”.

`Cc1ccc(S(=O)(=O)Nc2ccc3c(c2)C(=O)N([C@@H](C)CO)C[C@H](C)[C@H](CN(C)Cc2ccccc2)OCCCC[C@@H](C)O3)cc1` was tested. Which cytotoxicity call did it give?
The cytotoxicity call was “inactive”.

`CO[C@H]1O[C@H](CO)[C@@H](OC(=O)Nc2cccc(F)c2)[C@H](OC(=O)Nc2ccccc2-c2ccccc2)[C@@H]1OC(=O)Nc1ccccc1-c1ccccc1` was tested. Which cytotoxicity call did it give?
Its cytotoxicity call is “active”.

`Cc1oc(C(C)(C)C)cc1C(=O)Nc1ccc(C(C)C)cc1` was tested. Which cytotoxicity call did it give?
Its cytotoxicity call is “inactive”.

How did the cytotoxicity call turn out when `C[C@@H]1CN([C@@H](C)CO)C(=O)c2cc(NC(=O)C3CCCCC3)ccc2O[C@@H]1CN(C)Cc1ccc(-c2ccccc2)cc1` was run?
The cytotoxicity call was “active”.

For `COC1=C(OC)C(=O)C(CCCCCCCCCC[P+](c2ccccc2)(c2ccccc2)c2ccccc2)=C(C)C1=O`, which cytotoxicity call is on record?
The cytotoxicity call was “active”.

For `C[C@H](CO)N1C[C@H](C)[C@H](CN(C)Cc2ccc(C(F)(F)F)cc2)Oc2ccc(NC(=O)Nc3ccc(C(F)(F)F)cc3)cc2C1=O`, which cytotoxicity call is on record?
The cytotoxicity call was “active”.

For `C[C@@H]1CN([C@H](C)CO)C(=O)c2cc(NC(=O)Nc3cccc4ccccc34)ccc2O[C@H]1CN(C)Cc1ccc(C(=O)O)cc1`, which cytotoxicity call is on record?
The cytotoxicity call was “inactive”.

How did the cytotoxicity call turn out when `C[C@@H]1CN([C@@H](C)CO)C(=O)Cc2cc(NC(=O)Nc3ccc(C(F)(F)F)cc3)ccc2O[C@H]1CN(C)C(=O)NC1CCCCC1` was run?
Its cytotoxicity call is “inactive”.

With `COc1ccc(S(=O)(=O)Nc2cccc3c2O[C@@H](CN(C)Cc2ccncc2)[C@H](C)CN([C@@H](C)CO)C3=O)cc1` as the molecule, how does the cytotoxicity call read?
The cytotoxicity call was “inactive”.

`COc1ccc(S(=O)(=O)N(C)C[C@H]2OCCCC[C@H](C)Oc3ccc(NC(=O)Nc4ccc(C(F)(F)F)cc4)cc3C(=O)N([C@@H](C)CO)C[C@@H]2C)cc1` was tested. Which cytotoxicity call did it give?
Its cytotoxicity call is “inactive”.

How did the cytotoxicity call turn out when `COc1cccc(CNC(=O)c2cc3c(c(-c4cccc(-c5ccc(C#N)cc5)c4)n2)[C@H](CCO)N([S@@](=O)C(C)(C)C)C3)c1` was run?
The cytotoxicity call was “inactive”.

Which cytotoxicity call does the source give for `Cc1ccc(S(=O)(=O)N(C)C[C@H]2Oc3ccc(NC(=O)Cn4cnnn4)cc3CC(=O)N([C@H](C)CO)C[C@@H]2C)cc1` here?
Its cytotoxicity call is “inactive”.

Which cytotoxicity call does the source give for `COc1ccccc1CN(C)C[C@H]1OCc2ccccc2-c2c(n(C)c3ccccc23)C(=O)N([C@H](C)CO)C[C@H]1C` here?
The cytotoxicity call was “inactive”.

Which cytotoxicity call does the source give for `O=C(CN1CCOCC1)NCC[C@H]1CC[C@@H](NC(=O)Nc2ccccc2)[C@H](CO)O1` here?
The cytotoxicity call was “inactive”.

How did the cytotoxicity call turn out when `C[C@@H]1CN([C@@H](C)CO)C(=O)c2cc(NC(=O)NC3CCCCC3)ccc2O[C@@H](C)CCCCO[C@@H]1CN(C)Cc1ccc(C(F)(F)F)cc1` was run?
Its cytotoxicity call is “inactive”.

How did the cytotoxicity call turn out when `C[C@@H]1CCCCO[C@H](CN(C)S(=O)(=O)c2cccs2)[C@@H](C)CN([C@H](C)CO)C(=O)c2cc(NC(=O)CCC(F)(F)F)ccc2O1` was run?
Its cytotoxicity call is “inactive”.

With `COc1ccc(NC(=O)Nc2cccc3c2O[C@@H](CN(C)S(C)(=O)=O)[C@@H](C)CN([C@H](C)CO)C3=O)cc1` as the molecule, how does the cytotoxicity call read?
Its cytotoxicity call is “inactive”.

With `C[C@H](CO)N1C[C@H](C)[C@H](CN(C)C(=O)Nc2ccc3c(c2)OCO3)Oc2ccc(NC(=O)Nc3ccc(C(F)(F)F)cc3)cc2CC1=O` as the molecule, how does the cytotoxicity call read?
Its cytotoxicity call is “inactive”.

With `C[C@H]1CN([C@@H](C)CO)C(=O)c2cccc(NS(=O)(=O)c3cn(C)cn3)c2O[C@@H]1CN(C)CC1CCCCC1` as the molecule, how does the cytotoxicity call read?
Its cytotoxicity call is “inactive”.

`CO[C@H]1CN(C)C(=O)c2cc(NS(=O)(=O)c3cn(C)cn3)ccc2OC[C@@H](C)N(Cc2cccc(F)c2)C[C@H]1C` was tested. Which cytotoxicity call did it give?
Its cytotoxicity call is “inactive”.

For `C=C1C2CCC3(C)C(c4ccoc4)OC(=O)CC13OC1CC(=O)C(C)(C)C(C(O)C(=O)OC)C12C` (stereo unspecified), which cytotoxicity call is on record?
Its cytotoxicity call is “inactive”.

For `C[C@@H]1CN([C@@H](C)CO)C(=O)c2cc(NC(=O)CCC(F)(F)F)ccc2O[C@@H](C)CCCCO[C@@H]1CN(C)C(=O)Nc1ccc(C(F)(F)F)cc1`, which cytotoxicity call is on record?
The cytotoxicity call was “inactive”.

`C[C@H]1CN([C@@H](C)CO)C(=O)Cc2cc(NC(=O)Nc3ccc(C(F)(F)F)cc3)ccc2O[C@@H]1CN(C)S(=O)(=O)c1ccc(Cl)cc1` was tested. Which cytotoxicity call did it give?
Its cytotoxicity call is “inactive”.

`COc1cccc(S(=O)(=O)N(C)C[C@H]2OCc3cn(nn3)CCCC(=O)N([C@H](C)CO)C[C@H]2C)c1` was tested. Which cytotoxicity call did it give?
The cytotoxicity call was “inactive”.
